Source: the supplement of paper PMC11732987, “Enantioselective OTUD7B fragment discovery through chemoproteomics screening and high-throughput optimisation” (Communications Chemistry, 2025)

How the values were obtained:
Experiment in all cases: log2 ratio of Biotin-Ahx-Ub-VS probe labelling (fragment/DMSO); higher = less target engagement (more negative = stronger competition), active = hit call of the paper (q ≤ 0.05, log2 ratio ≤ -1)
Settings in all cases: compound concentration: 200 uM; treatment time: 3 h
[1] = target: T1, USP19 (UniProt O94966)
T1 sequence (whole entry): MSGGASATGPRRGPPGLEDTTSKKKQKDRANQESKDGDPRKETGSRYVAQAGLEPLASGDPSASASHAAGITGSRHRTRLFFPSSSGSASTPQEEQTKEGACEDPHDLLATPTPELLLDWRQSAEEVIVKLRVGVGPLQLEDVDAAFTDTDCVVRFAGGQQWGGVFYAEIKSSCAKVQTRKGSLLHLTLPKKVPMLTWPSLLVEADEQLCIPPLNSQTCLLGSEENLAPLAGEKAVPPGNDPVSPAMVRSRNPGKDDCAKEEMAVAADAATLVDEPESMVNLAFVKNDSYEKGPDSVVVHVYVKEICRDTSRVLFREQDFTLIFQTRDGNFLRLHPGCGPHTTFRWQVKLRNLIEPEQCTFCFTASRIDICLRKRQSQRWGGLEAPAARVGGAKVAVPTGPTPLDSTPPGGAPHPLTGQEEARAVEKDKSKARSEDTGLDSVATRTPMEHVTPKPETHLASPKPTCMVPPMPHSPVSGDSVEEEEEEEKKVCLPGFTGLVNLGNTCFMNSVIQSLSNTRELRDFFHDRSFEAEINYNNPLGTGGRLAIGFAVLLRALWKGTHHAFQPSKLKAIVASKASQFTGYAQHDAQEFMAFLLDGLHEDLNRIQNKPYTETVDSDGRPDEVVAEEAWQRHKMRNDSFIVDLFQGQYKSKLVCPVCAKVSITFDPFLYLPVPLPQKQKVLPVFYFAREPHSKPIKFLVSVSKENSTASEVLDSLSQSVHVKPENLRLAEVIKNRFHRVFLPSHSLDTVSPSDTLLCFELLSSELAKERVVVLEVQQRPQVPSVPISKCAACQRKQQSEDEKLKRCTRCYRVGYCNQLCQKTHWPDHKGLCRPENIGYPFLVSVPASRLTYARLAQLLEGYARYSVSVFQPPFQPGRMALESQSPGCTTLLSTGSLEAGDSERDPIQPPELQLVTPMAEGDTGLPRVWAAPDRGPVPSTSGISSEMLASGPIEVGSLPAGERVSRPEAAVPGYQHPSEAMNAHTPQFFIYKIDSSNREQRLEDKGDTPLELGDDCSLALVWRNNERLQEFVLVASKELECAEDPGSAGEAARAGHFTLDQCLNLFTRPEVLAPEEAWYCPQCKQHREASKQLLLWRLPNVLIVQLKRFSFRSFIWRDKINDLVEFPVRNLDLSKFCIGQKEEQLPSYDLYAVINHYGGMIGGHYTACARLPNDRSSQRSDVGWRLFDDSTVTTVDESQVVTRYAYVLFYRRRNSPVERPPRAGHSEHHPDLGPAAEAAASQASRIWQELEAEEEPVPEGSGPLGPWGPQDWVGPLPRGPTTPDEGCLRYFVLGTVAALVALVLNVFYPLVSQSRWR
In short: (§1)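 HEK293T lysate in Tris/CHAPS/IGEPAL buffer with protease inhibitors (495 µg per sample) was given fragment at 200 µM or vehicle for 3 h, in triplicate. It then received Biotin-Ahx-Ub-VS at 0.5 µM final for 1 h. Labelled DUBs were NeutrAvidin-enriched, digested with LysC and trypsin, and run by diaPASEF LC-MS/MS. Values are average log2 fragment/vehicle ratios by unpaired t-test on global-median-normalised Spectronaut quantities of proteins with ≥2 unique peptides.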

[2] = target: T2, USP22 (UniProt Q9UPT9)
T2 sequence (whole entry): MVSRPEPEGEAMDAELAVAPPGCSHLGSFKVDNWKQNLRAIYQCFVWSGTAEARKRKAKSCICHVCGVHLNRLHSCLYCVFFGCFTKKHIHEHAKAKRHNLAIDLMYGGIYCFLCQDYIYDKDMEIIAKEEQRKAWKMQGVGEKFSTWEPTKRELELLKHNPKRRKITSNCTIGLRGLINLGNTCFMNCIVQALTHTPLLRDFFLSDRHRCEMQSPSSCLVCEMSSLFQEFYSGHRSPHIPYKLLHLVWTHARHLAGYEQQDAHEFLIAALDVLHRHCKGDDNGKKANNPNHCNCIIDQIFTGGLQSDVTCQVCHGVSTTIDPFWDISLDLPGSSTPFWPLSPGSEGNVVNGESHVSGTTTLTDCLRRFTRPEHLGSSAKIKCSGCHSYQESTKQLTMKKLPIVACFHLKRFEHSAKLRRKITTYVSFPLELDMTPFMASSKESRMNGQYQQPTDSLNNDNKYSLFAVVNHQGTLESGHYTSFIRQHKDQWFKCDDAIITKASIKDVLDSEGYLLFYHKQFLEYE
In short: as §1

[3] = target: USP24 (UniProt Q9UPU5)
Sequence of USP24 (Q9UPU5 whole entry): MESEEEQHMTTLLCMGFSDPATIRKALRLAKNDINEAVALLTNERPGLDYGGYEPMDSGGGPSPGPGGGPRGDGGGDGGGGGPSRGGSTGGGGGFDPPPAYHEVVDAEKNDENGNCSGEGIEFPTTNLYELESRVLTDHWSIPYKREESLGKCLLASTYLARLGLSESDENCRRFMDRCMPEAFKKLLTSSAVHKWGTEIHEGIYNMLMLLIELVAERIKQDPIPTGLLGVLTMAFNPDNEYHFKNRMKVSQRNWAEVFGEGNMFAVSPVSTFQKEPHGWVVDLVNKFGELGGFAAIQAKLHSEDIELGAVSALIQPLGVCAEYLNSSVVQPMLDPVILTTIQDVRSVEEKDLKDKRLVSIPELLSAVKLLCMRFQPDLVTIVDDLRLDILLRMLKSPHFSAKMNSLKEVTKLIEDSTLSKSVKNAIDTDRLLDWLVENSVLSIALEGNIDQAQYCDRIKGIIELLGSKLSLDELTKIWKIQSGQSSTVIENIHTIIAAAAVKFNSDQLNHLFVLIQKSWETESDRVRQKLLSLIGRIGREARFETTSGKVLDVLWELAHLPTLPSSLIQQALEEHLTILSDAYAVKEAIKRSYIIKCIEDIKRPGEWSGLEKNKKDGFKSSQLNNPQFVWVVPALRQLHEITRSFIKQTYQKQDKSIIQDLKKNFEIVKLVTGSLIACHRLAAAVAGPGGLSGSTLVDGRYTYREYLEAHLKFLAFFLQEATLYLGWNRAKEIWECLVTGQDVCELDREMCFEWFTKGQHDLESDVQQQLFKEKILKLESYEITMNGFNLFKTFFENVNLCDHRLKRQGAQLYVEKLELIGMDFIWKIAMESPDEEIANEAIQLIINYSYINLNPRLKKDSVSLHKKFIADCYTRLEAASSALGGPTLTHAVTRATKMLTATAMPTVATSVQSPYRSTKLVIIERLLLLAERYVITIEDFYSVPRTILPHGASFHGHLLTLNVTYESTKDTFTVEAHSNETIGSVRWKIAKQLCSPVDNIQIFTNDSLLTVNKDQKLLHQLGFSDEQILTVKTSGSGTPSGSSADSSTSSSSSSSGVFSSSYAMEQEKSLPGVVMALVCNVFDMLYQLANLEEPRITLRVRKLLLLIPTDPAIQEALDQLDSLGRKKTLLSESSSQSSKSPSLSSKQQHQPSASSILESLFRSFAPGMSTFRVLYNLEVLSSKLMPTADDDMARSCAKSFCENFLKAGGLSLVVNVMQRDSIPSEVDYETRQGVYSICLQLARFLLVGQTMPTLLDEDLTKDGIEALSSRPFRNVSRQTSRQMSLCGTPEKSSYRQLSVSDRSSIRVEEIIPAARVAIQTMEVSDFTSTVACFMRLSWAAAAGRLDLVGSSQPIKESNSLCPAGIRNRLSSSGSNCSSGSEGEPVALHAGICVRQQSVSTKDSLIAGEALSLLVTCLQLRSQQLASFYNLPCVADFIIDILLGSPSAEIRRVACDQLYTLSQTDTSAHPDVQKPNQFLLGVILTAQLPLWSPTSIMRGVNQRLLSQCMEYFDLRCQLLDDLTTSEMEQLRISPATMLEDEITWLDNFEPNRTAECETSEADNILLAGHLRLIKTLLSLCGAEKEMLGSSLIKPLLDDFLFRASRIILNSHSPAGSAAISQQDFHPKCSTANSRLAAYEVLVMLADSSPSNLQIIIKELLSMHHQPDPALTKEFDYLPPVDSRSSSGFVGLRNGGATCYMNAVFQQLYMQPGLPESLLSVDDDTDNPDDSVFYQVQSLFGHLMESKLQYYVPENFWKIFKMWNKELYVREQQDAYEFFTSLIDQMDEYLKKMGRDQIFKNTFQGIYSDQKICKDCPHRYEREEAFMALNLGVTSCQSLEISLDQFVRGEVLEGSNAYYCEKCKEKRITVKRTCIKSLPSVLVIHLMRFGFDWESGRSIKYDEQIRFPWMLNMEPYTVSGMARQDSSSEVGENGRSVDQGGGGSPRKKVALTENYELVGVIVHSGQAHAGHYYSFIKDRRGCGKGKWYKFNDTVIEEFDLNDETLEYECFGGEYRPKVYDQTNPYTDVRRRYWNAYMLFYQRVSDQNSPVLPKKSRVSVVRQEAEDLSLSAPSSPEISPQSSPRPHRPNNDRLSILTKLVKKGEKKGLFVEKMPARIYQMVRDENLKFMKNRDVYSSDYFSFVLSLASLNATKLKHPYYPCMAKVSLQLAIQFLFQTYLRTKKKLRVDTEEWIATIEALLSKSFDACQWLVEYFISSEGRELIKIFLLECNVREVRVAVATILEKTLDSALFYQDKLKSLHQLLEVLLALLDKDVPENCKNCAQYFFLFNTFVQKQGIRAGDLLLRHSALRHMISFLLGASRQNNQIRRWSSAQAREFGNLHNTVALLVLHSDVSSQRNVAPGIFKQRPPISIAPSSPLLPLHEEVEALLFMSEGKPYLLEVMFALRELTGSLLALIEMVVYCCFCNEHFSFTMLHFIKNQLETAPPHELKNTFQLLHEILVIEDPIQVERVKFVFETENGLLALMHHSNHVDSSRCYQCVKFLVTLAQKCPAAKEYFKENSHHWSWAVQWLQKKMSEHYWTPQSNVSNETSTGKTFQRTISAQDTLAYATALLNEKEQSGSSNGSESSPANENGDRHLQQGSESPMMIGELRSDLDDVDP
In short: as §1

[4] = target: T3, USP25 (UniProt Q9UHP3)
T3 sequence (whole entry): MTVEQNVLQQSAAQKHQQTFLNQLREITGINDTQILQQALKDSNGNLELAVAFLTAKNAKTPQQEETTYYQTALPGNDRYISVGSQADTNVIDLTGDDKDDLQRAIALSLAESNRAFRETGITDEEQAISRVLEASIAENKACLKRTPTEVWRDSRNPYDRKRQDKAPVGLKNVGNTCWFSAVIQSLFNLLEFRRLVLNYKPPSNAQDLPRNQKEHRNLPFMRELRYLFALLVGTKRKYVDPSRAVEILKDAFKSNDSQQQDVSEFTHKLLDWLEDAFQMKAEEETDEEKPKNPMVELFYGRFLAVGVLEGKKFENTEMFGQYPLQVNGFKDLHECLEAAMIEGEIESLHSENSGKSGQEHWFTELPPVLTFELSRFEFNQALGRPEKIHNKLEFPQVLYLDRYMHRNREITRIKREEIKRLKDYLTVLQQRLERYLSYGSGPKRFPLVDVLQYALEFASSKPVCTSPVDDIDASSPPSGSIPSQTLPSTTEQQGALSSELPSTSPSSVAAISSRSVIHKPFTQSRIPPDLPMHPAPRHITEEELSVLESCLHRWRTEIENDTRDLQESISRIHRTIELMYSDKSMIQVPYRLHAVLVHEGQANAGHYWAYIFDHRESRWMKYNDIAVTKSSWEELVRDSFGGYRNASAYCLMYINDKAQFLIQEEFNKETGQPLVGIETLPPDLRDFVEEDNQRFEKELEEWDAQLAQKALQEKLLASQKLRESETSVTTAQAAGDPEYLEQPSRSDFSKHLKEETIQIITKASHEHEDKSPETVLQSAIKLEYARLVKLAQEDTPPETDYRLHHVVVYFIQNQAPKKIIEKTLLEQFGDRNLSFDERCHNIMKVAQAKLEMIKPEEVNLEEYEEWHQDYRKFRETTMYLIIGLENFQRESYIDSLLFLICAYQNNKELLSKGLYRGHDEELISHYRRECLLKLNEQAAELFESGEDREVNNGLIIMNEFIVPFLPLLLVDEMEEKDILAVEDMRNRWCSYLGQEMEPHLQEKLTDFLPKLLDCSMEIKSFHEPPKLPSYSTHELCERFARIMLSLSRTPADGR
In short: as §1

[5] = target: T4, USP28 (UniProt Q96RU2)
T4 sequence (whole entry): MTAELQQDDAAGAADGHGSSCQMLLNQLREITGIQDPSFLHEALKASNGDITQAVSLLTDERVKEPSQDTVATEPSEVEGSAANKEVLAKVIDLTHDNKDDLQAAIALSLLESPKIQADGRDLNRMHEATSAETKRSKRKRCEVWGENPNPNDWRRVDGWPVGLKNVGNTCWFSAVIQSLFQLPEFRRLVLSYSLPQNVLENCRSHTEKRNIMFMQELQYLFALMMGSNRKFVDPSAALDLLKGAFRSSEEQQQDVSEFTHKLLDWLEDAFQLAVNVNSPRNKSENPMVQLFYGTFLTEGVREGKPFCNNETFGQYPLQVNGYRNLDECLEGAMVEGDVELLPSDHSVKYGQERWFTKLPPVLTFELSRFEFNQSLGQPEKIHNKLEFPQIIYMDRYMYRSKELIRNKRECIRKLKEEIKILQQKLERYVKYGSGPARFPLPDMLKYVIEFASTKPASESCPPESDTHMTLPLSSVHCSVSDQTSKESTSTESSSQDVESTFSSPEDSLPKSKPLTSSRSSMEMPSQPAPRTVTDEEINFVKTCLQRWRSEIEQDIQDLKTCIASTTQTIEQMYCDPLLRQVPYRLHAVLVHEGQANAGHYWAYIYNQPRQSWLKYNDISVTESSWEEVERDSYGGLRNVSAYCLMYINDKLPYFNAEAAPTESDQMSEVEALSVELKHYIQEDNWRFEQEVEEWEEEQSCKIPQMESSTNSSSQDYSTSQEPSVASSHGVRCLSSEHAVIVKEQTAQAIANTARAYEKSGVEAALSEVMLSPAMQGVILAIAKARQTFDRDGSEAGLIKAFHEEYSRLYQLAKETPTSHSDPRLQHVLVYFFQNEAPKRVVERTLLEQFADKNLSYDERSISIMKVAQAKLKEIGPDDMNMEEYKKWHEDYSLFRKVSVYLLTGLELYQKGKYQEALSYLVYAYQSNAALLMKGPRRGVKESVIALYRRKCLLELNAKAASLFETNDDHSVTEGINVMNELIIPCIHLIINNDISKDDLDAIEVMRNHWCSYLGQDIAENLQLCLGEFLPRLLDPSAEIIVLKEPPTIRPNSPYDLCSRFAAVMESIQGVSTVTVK
In short: as §1

Measured: log2 ratio of Biotin-Ahx-Ub-VS probe labelling

O=C(CCl)N1CCC(=C(F)CO)C1
inactive: [1] -0.052 | [2] 0.192 | [3] 0.183 | [4] 0.0707 | [5] -0.149
